Among the data in PubChem BioAssay AID493035 (The Scripps Research Institute Molecular Screening Center, 2011) are inhibition values, retold here.

About 45 (2%) of roughly 2,000 compounds were called active. The full list was thinned out, with actives kept by preference. Unmarked numbers belong to inactive results.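 How the source made its calls: active means inhibition above the mean of all tested compounds plus 3 SD (cut at about 49% in these data); inactive means the rest.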

Sequence of Perilipin-5 (Homo sapiens) + 1-acylglycerol-3-phosphate O-acyltransferase ABHD5 (Homo sapiens) (Q00G26 whole entry, looked up): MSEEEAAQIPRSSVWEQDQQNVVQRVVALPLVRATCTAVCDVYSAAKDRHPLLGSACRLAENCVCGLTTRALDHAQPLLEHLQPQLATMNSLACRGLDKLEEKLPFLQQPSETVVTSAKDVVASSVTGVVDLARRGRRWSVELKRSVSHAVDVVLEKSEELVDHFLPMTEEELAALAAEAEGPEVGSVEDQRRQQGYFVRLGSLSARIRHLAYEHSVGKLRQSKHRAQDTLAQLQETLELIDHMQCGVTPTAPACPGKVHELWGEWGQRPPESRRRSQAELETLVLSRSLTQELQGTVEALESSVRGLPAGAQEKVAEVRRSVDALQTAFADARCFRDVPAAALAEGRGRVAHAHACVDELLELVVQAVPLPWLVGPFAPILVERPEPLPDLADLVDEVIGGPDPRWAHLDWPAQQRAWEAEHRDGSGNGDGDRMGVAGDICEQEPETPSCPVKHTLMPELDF
Sequence of Perilipin-5 (Homo sapiens) + 1-acylglycerol-3-phosphate O-acyltransferase ABHD5 (Homo sapiens) (Q8WTS1 whole entry, looked up): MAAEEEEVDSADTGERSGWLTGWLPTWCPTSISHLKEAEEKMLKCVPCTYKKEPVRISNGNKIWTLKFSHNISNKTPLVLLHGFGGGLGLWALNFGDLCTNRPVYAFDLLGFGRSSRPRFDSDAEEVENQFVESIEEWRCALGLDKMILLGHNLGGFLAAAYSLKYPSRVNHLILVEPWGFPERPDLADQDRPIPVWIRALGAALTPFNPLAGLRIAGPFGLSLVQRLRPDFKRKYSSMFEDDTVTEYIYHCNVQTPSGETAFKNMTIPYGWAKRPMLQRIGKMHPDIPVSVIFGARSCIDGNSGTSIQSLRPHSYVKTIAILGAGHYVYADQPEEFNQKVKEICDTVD

This experiment has as its target Perilipin-5 (Homo sapiens) + 1-acylglycerol-3-phosphate O-acyltransferase ABHD5 (Homo sapiens) (UniProt Q00G26+Q8WTS1). Briefly: ABHD5-PLIN5 interaction inhibitors, pilot screen, cell lysate, split luciferase complementation, luminescence, NIH validation set (AID 493035).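 Further: 0% = DMSO only wells while the 100% control is not stated.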 Particulars: split G. princeps luciferase complementation, lysates, 4 h; at 7.9 µM, active compounds read high.
One may read the inhibition as the drop in the measured response relative to a control, in per cent. On to `CC(CN1c2ccccc2Sc2ccccc21)N(C)C` (centres undefined), for which the inhibition is -12.2%. With `CC12COC3(C(=O)Nc4ccc(F)cc4)CC1CCC32C` (centres undefined) the figure was -5.49%. With `O=C(NC(=S)Nc1ccc(N2CCN(C(=O)c3ccccc3)CC2)cc1)c1cccs1` the figure was 11.4%. For `C=CCOc1ccc(C(=O)CC)cc1OC`, the inhibition was -3.26%. For the compound `CCc1c(C)c2ccc(OCC(=O)OC(C)C)c(C)c2oc1=O`, the inhibition was -3.95%.

`COc1ccc(C2C(=O)c3ccccc3C2=O)cc1`: the inhibition was -1.24%. Consider `Cc1[nH]c2ccccc2c1/C=C/c1nc2ccccc2c(=O)n1CCO`, for which the inhibition was 8.95%. With `Cn1c(=O)oc2cc(S(=O)(=O)N3CCc4ccccc4C3)ccc21` the figure was -0.05%.

Turning to `COc1cc(/C=C/C(=O)CC(=O)/C=C/c2ccc(O)c(OC)c2)ccc1O`, the inhibition was 47.6%. With `O=C(NCCO)c1ccc2[nH]c3ccccc3c2c1` the figure was -4.84%; with `O=C(O)c1ccc(C(=O)C(=O)c2ccccc2)cc1`, -3.75%; with `CC(C)CCOCC(=O)Nc1cccc(C(=O)O)c1`, -0.57%. With `COc1ccc(CNCCC(c2ccc(F)cc2)c2ccc(OC(C)C)cc2)cc1OC` (centres undefined) the figure was -5.38%. With `COc1ccc(/C=C2\CCn3c2nc2cc(C(=O)O)ccc2c3=O)cc1OC` the figure was -3.54%; with `CCOC(=O)C(=O)N1CCN(c2ccccc2OC)CC1`, -5.55%; with `CC(C)OC(=O)CC1C(=O)NCCN1C(=S)NC(=O)c1cccs1` (centres undefined), -6.51%. Turning to `c1ccc(Cn2ncc3c(Nc4ccccc4)ncnc32)cc1`, the inhibition was -6.21%.

In the case of `COC(=O)c1cc(-c2ccc(C)o2)nc2ccccc12`, the inhibition is 72.8% (active). With `CC12CCCCN1CCCc1c2[nH]c2ccccc12` (centres undefined), the inhibition was 6.67%. The same measure for `Cc1cccc(C(=O)c2cccc(C)c2)c1`: -8.84%. The same measure for `COC(=O)[C@@H](N)CS`: 78.9% (active); for `O=C(NO)c1ccccc1O`: -11.8%. `COc1ccc(C2CC(c3c(O)cc(C)oc3=O)=NCCS2)c(OC)c1` (centres undefined): the inhibition is 22.5%.

With `COc1ccc(C(=O)/C=C/c2cc(C(=O)O)cc3c2OCOC3)c(O)c1`, the inhibition was 70.3% (active). Regarding `O=C1C2C3C=CC(C4CC34)C2C(=O)N1/N=C/c1ccc(-c2ccc([N+](=O)[O-])cc2)o1` (centres undefined), the inhibition is -2%. The same measure for `Nc1cc(-c2ccncc2)c[nH]c1=O`: 75.3% (active); for `Cc1ccc(C(=O)O)cc1NC(=O)c1cccs1`: -5.26%; for `COc1ccccc1-c1c(C(F)(F)F)oc2cc(OC(=O)c3ccc([N+](=O)[O-])cc3)ccc2c1=O`: 29.5%. The same measure for `COc1ccc(CCn2c(C)nc3c(c(=O)c4ccccc4n3C)c2=O)cc1`: 11%.
